Outcome and AC50 data for six compounds are collected here from PubChem BioAssay (EPA / NIEHS).

Holding throughout (conditions): mRNA level, 48 h; actives raise or lower the signal
Read-out in assay [1]: Heat shock 70 kDa protein 1 (HSPA1A), gene 3303
The assay can be described thus: LTEA_HepaRG_HSPA1A: Life Technologies and Expression Analysis (LTEA) Assay for Heat shock 70 kDa protein 1 (HSPA1A) using HepaRG (AID 2283502). In outline: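 HSPA1A induction in human HepaRG liver cells is measured after 48 h of chemical treatment (100 uM maximum, 0.5% DMSO vehicle). Expression comes from qRT-PCR normalized to endogenous controls.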

Read-out in assay [2]: Hypoxia-inducible factor 1-alpha (Homo sapiens) (UniProt Q16665)
The assay can be described thus: LTEA_HepaRG_HIF1A: Life Technologies and Expression Analysis (LTEA) Assay for Hypoxia-inducible factor 1 (HIF1A) Trancription factor using HepaRG (AID 2283503). In outline: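 HepaRG, 48 h exposure, 8-pt half-log series from 100 uM, 0.5% DMSO vehicle, duplicates. Readout: HIF1A transcript by qRT-PCR (Fluidigm array), housekeeping-normalised. Bidirectional curve fit vs DMSO baseline.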

Read-out in assay [3]: 3-Hydroxy-3-Methylglutaryl-CoA Synthase 2 (HMGCS2), HMGCS2 (gene 3158)
The assay can be described thus: LTEA_HepaRG_HMGCS2: Life Technologies and Expression Analysis (LTEA) Assay for 3-Hydroxy-3-Methylglutaryl-CoA Synthase 2 (HMGCS2) using HepaRG (AID 2283504). The method, boiled down:
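HepaRG, plated 48 h then switched to serum-free induction media; cmpd 8-pt, max 100 uM, 1/2-log, 0.5% DMSO, n=2, 48 h. HMGCS2 mRNA by Fluidigm TaqMan qRT-PCR, ACTB/GAPDH/POLR2A norm; bidirectional fit vs DMSO.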

Read-out in assay [4]: HGF (gene 3082)
The experiment in a line: LTEA_HepaRG_HGF: Life Technologies and Expression Analysis (LTEA) Assay for Hepatocyte Growth Facto (HGF) using HepaRG (AID 2283505). In outline: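 Read-out is HGF transcript level by qRT-PCR, normalized to three housekeeping genes, fitted bidirectionally against 0.5% DMSO vehicle. Human HepaRG cells received test chemicals for 48 h at up to 100 uM.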

Read-out in assay [5]: Insulin Like Growth Factor 1 (IGF1), IGF1 (gene 3479)
The assay can be described thus: LTEA_HepaRG_IGF1: Life Technologies and Expression Analysis (LTEA) Assay for Insulin Like Growth Factor 1 (IGF1) using HepaRG (AID 2283506). In outline: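 Using human HepaRG liver cells, IGF1 transcript induction or suppression is measured 48 h after dosing across eight concentrations capped at 100 uM. Values derive from bidirectional concentration-response fitting with DMSO as baseline.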

Read-out in assay [6]: Intercellular Adhesion Molecule 1 (ICAM1), ICAM1 (gene 3383)
The experiment in a line: LTEA_HepaRG_ICAM1: Life Technologies and Expression Analysis (LTEA) Assay for Intercellular Adhesion Molecule 1 (ICAM1) using HepaRG (AID 2283507). The method, boiled down: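 Readout is qRT-PCR mRNA level, normalized to three housekeeping genes and fitted bidirectionally against 0.5% DMSO vehicle. Human HepaRG cultures received compound for 48 h, top concentration 100 uM with half-log dilutions.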

Read-out in assay [7]: Insulin-like growth factor-binding protein 1 (IGFBP1), IGFBP1 (gene 3484)
The experiment in a line: LTEA_HepaRG_IGFBP1: Life Technologies and Expression Analysis (LTEA) Assay for Insulin-like growth factor-binding protein 1 (IGFBP1) using HepaRG (AID 2283508). In outline: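 Thawed HepaRG cells are plated for 48 h, switched to serum-free induction medium, then dosed in duplicate for another 48 h (100 uM top, half-log steps). Lysates in RLT go to qRT-PCR, and gain or loss of signal is fitted relative to vehicle.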

Read-out in assay [8]: Interleukin 6 (IL6), IL6 (gene 3569)
The assay can be described thus: LTEA_HepaRG_IL6: Life Technologies and Expression Analysis (LTEA) Assay for Interleukin 6 (IL6) using HepaRG (AID 2283509). In outline: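 HepaRG, ~100,000 cells/well, 48 h pre-culture; serum-free induction medium; cmpd 8-pt half-log from 100 uM, 0.5% DMSO, duplicate, 48 h. Lysis in RLT, TaqMan qRT-PCR; gain or loss vs DMSO.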

Read-out in assay [9]: Interleukin 6 Receptor (IL6R), IL6R (gene 3570)
The assay can be described thus: LTEA_HepaRG_IL6R: Life Technologies and Expression Analysis (LTEA) Assay for Interleukin 6 Receptor (IL6R) using HepaRG (AID 2283510).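 On AC50: TaqMan qRT-PCR signal normalized to ACTB GAPDH and POLR2A housekeeping genes.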 In outline:
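Concentration-response in human liver HepaRG cells: eight concentrations from 100 uM downward by half-logs, 48 h exposure, 0.5% DMSO vehicle. IL6R mRNA change measured by qRT-PCR and fitted in both directions relative to vehicle.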

Read-out in assay [10]: Potassium channel subfamily K member 1 (KCNK1), KCNK1 (gene 3775)
The experiment in a line: LTEA_HepaRG_KCNK1: Life Technologies and Expression Analysis (LTEA) Assay for Potassium channel subfamily K member 1 (KCNK1) using HepaRG (AID 2283511). In outline:
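Gain or loss of KCNK1 mRNA is the read-out, quantified by qRT-PCR against three housekeeping genes after 48 h chemical treatment of human HepaRG liver cells. Concentrations ran from 100 uM downward in half-log steps, vehicle 0.5% DMSO.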

Read-out in assay [11]: Keratin 19 (KRT19), KRT19 (gene 3880)
The assay can be described thus: LTEA_HepaRG_KRT19: Life Technologies and Expression Analysis (LTEA) Assay for Keratin 19 (KRT19) using HepaRG (AID 2283512). In outline:
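KRT19 transcript levels, measured by Fluidigm qRT-PCR against three housekeeping genes, are fitted for gain or loss of signal relative to DMSO. Human HepaRG cells receive test chemicals (top 100 uM, half-log steps, 0.5% DMSO) for 48 hours.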

Read-out in assay [12]: JUN Transcription Factor, JUN (gene 3725)
The experiment in a line: LTEA_HepaRG_JUN: Life Technologies and Expression Analysis (LTEA) Assay for JUN Transcription Factor using HepaRG (AID 2283513). In outline: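 Human HepaRG liver cells receive test chemicals in 0.5% DMSO for 48 h across an eight-point range topping at 100 uM. Expression changes in JUN are scored in both directions against the DMSO vehicle.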

Read-out in assay [13]: Lipase C (LIPC), LIPC (gene 3990)
The experiment in a line: LTEA_HepaRG_LIPC: Life Technologies and Expression Analysis (LTEA) Assay for Lipase C (LIPC) using HepaRG (AID 2283514). In outline:
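Read-out is LIPC transcript level by TaqMan qRT-PCR, normalized to three housekeeping genes, after 48 h chemical treatment of human HepaRG liver cells. Curves span eight concentrations topping at 100 uM; activity in either direction scored relative to 0.5% DMSO.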

Read-out in assay [14]: Lipoprotein lipase (LPL), LPL (gene 4023)
The experiment in a line: LTEA_HepaRG_LPL: Life Technologies and Expression Analysis (LTEA) Assay for Lipoprotein lipase (LPL) using HepaRG (AID 2283515). In outline:
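Read-out is LPL transcript level by qRT-PCR, normalized to three housekeeping genes and fitted bidirectionally against the DMSO control. Human HepaRG cells received chemicals for 48 h at up to 100 uM.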

Read-out in assay [15]: MicroRNA 122 (MIR122), gene 406906
The experiment in a line: LTEA_HepaRG_MIR122: Life Technologies and Expression Analysis (LTEA) Assay for MicroRNA 122 (MIR122) using HepaRG (AID 2283516). Further: the transcript read is the microRNA miR-122. The method, boiled down: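 HepaRG, 48 h exposure, 8-pt half-log from 100 uM, 0.5% DMSO; TaqMan qRT-PCR; bidirectional fit vs DMSO.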

Read-out in assay [16]: matrix metalloproteinase-10 (MMP10), MMP10 (gene 4319)
The assay can be described thus: LTEA_HepaRG_MMP10: Life Technologies and Expression Analysis (LTEA) Assay for matrix metalloproteinase-10 (MMP10) using HepaRG (AID 2283517). The method, boiled down: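 Gain or loss of MMP10 mRNA is fitted relative to the 0.5% DMSO vehicle. The human hepatic line HepaRG receives a 48-hour serum-free exposure, in duplicate, with a maximum concentration of 100 uM.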

Read-out in assay [17]: matrix metalloproteinase-3 (MMP3), MMP3 (gene 4314)
The experiment in a line: LTEA_HepaRG_MMP3: Life Technologies and Expression Analysis (LTEA) Assay for matrix metalloproteinase-3 (MMP3) using HepaRG (AID 2283519). The method, boiled down: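 HepaRG, human; 48 h dosing, 8 conc. (max 100 uM, half-log), duplicate, 0.5% DMSO. Readout: MMP3 transcript by Fluidigm TaqMan qRT-PCR, ACTB/GAPDH/POLR2A-normalised. Gain or loss fitted vs DMSO.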

Read-out in assay [18]: Paternally Expressed 10 (PEG10), PEG10 (gene 23089)
The assay can be described thus: LTEA_HepaRG_PEG10: Life Technologies and Expression Analysis (LTEA) Assay for Paternally Expressed 10 (PEG10) using HepaRG (AID 2283520).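 On AC50: PEG10 transcript by qRT-PCR normalised to ACTB GAPDH and POLR2A.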 In outline:
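Chemicals tested on HepaRG cells for 48 h, highest concentration 100 uM. PEG10 expression assessed by qRT-PCR relative to DMSO control.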

Read-out in assay [19]: Nuclear factor NF-kappa-B p105 subunit (Homo sapiens) (UniProt P19838)
The experiment in a line: LTEA_HepaRG_NFKB1: Life Technologies and Expression Analysis (LTEA) Assay for Nuclear Factor Kappa B Subunit 1 (NFKB1) using HepaRG (AID 2283521). In outline:
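Differentiated human HepaRG cells were exposed for 48 h in serum-free induction medium to eight concentrations (top 100 uM, half-log steps, 0.5% DMSO), in duplicate. NFKB1 mRNA was measured by TaqMan qRT-PCR, normalized to ACTB/GAPDH/POLR2A, and fitted bidirectionally against DMSO.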

Read-out in assay [20]: MYC, MYC (gene 4609)
The assay can be described thus: LTEA_HepaRG_MYC: Life Technologies and Expression Analysis (LTEA) Assay for MYC using HepaRG (AID 2283518). In outline:
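HepaRG, ~100,000 cells/well, collagen I; 48 h plating; serum-free induction medium; 48 h dosing, duplicate, 100 uM top, half-log, 0.5% DMSO; total RNA → qRT-PCR MYC; gain/loss fit vs DMSO.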

SMILES strings stand for the structures. Calls of active or inactive are those of the source. How the source made its calls: active means hit-call score of the fitted dose curve at least 0.9, where 1 is the maximum; inactive means score below 0.9.

Sequence of Nuclear factor NF-kappa-B p105 subunit (Homo sapiens) (P19838 whole entry, looked up): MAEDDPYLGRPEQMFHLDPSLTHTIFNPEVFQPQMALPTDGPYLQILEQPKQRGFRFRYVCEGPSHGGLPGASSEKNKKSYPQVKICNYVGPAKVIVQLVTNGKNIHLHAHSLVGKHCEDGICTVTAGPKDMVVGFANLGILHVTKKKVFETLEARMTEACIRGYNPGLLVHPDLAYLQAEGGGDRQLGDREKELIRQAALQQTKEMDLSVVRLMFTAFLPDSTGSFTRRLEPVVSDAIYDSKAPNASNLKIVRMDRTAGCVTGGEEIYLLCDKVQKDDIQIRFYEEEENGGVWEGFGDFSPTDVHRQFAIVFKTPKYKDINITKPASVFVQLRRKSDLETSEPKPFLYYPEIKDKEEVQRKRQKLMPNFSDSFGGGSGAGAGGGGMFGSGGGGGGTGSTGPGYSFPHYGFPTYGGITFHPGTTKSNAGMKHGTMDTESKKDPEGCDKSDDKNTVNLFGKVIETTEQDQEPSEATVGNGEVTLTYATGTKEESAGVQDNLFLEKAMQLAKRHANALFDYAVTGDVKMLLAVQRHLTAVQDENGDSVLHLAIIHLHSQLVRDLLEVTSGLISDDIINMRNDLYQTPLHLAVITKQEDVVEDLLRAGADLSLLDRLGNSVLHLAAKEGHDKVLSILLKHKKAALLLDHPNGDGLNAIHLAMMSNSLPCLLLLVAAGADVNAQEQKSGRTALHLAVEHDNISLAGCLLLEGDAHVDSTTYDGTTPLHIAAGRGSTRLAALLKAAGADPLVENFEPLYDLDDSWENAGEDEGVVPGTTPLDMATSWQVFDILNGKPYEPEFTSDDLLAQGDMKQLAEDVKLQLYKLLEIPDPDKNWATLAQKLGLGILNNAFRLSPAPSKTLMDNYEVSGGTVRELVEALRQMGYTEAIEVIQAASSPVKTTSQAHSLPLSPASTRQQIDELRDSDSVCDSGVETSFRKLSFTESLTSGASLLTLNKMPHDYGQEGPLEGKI
Sequence of Hypoxia-inducible factor 1-alpha (Homo sapiens) (Q16665 whole entry, looked up): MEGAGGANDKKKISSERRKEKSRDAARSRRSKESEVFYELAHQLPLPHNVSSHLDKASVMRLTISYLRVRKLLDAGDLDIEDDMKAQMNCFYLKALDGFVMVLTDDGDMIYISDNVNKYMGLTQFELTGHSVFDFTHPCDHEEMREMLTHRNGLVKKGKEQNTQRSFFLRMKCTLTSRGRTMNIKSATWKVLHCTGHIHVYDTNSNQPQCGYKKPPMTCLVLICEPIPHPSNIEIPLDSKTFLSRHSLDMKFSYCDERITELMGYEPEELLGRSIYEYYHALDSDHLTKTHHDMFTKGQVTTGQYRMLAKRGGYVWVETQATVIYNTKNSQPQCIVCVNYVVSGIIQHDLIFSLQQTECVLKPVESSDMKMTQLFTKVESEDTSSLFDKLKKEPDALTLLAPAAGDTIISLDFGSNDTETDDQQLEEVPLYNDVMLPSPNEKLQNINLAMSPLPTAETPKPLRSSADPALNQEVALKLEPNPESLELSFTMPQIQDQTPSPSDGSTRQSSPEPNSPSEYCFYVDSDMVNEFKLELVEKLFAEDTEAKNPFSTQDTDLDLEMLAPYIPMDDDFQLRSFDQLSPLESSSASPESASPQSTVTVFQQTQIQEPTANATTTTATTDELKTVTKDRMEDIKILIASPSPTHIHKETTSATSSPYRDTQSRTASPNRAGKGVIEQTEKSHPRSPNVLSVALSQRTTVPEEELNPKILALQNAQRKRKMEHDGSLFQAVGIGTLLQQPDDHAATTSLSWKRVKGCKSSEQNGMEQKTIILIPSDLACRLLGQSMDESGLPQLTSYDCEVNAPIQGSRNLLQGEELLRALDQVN

One may read the AC50 as the concentration giving half of the maximal activity seen. Consider `CSc1nc(NC(C)C)nc(NC(C)C)n1`, for which the call in assay [1], in [2], in [4], in assay [6], in assay [7] and in [8] was inactive. Further, the result in assay [9], in assay [10], in [11], in [12], in assay [13] and in [14] was inactive. The compound was called inactive in assay [16] and in assay [17]. Further, the AC50 in assay [3] is 50 µM (active); in [5], 20.7 µM (active); in [15] it was 50 µM (active); in assay [18] it was 22.5 µM (active).
With `COc1cc(OC)nc(Sc2cccc(Cl)c2C(=O)O)n1`, the call in [1], in [2], in assay [3], in assay [4], in assay [5] and in assay [6] was inactive. Moreover, the outcome in assay [7], in assay [8], in assay [9], in assay [10], in assay [11] and in assay [12] was inactive. Moreover, the outcome in assay [13], in assay [14], in [15], in assay [16], in [17] and in assay [18] was inactive. For the same compound, the result in [19] was inactive.
For the compound `CNC(=O)Oc1cccc2c1OC(C)(C)O2`, the outcome in assay [1], in assay [2], in assay [3], in [4], in assay [5] and in [6] was inactive. For the same compound, the compound was called inactive in assay [7], in [8], in [9], in assay [10], in assay [11] and in assay [13]. Besides, the call in [14], in assay [15], in assay [16], in assay [17] and in assay [18] was inactive.
With `CON=C(C(=O)OC)c1ccccc1CON=C(C)c1cccc(C(F)(F)F)c1`, the compound was classed as inactive in assay [1], in assay [2], in assay [3], in assay [4], in [6] and in assay [7]. The compound was classed as inactive in assay [8], in assay [9], in assay [10], in assay [11], in assay [12] and in assay [13]. Further, the call in assay [14], in [15], in [16], in assay [17], in assay [18] and in [19] was inactive. For the same compound, in assay [5], the AC50 was 50 µM (active).
Take `CSC1=N[C@@](C)(c2ccccc2)C(=O)N1Nc1ccccc1`: the call in assay [1], in assay [4], in assay [10], in [16] and in assay [17] was inactive. The AC50 in assay [2] is 77.1 µM (active); in assay [3], 35.3 µM (active); in [5] it was 27.6 µM (active); in assay [6], 34 µM (active); in assay [7], 31.6 µM (active); in [8] it was 33.3 µM (active). Moreover, the AC50 is 16.5 µM (active) in assay [9]; 18.7 µM (active) in assay [11]; 31.4 µM (active) in assay [13]; 26.9 µM (active) in assay [14]; 50 µM (active) in assay [15]; 31.2 µM (active) in assay [20]. Also, the half-maximal activity concentration (AC50) in [18] was 20.1 µM (active).
In the case of `CCCCOC(=O)c1ccccc1C(=O)O`, the call in assay [1], in [2], in assay [3], in assay [4], in [5] and in assay [6] was inactive. For the same compound, the outcome in [7], in assay [8], in [9], in assay [10], in [11] and in assay [13] was inactive. In addition, the compound was called inactive in assay [14], in assay [15], in [16], in [20], in [17] and in assay [18]. Also, the result in [19] was inactive.
